For 40 compounds, outcome and activity change, negative = cytotoxicity results are on record in PubChem BioAssay (Tox21).

The structures appear in SMILES notation. Records with an inconclusive call do not appear. Unmarked numbers belong to inactive results. Activity calls are given as the source filed them. Calls come from the whole dose curve; as a rule, active = well fitted cell-killing curve with a large enough effect in the repeat runs; inconclusive = weak or mixed curves, or effect the other way; inactive = no such curve, though single readings can be large or run the other way.
% is set by controls: 0 for no effect and ±100 for the full control effect.

The test in a line: qHTS assay to identify small molecule antagonists of the progesterone receptor (PR) signaling pathway - cell viability counter screen (AID 1346798). Note: nearly all actives have a fitted effect of over 50% in size. Conditions: PR-UAS-bla HEK293T viability, CellTiter-Glo luminescence, 16 h; series mostly up to 92.4 µM. The text has this:
National Center for Advancing Translational Sciences [NCATS]
NIH Chemical Genomics Center [NCGC]
U.S. Environmental Protection Agency [EPA]
National Institutes of Environmental Health Sciences [NIEHS]
National Toxicology Program [NTP]
U.S. Food and Drug Administration [FDA]
Progesterone receptor (PR), a nuclear hormone receptor, plays an important role in development, metabolic homeostasis and reproduction. It is activated by the steroid hormone progesterone. Endocrine disrupting chemicals (EDCs) and their interactions with steroid hormone receptors like PR causes disruption of normal endocrine function. To identify the compounds that inhibit PR signaling, a PR-UAS-bla GripTite cell line i.e. PR-UAS-bla HEK293T (Invitrogen, Carlsbad, CA, USA) containing a beta-lactamase reporter gene under the control of an UAS response element was used to screen Tox21 10K compound library. The cytotoxicity of the Tox21 compound library against the PR-bla cell line was tested in parallel by measuring the cell viability using CellTiter-Glo assay in the same wells.
Tox21 Assay Protocol Summary:
PR-UAS-bla HEK293T cells were dispensed at 3,000 cells/4 uL of assay medium containing 2% charcoal stripped FBS per well into black wall/clear-bottom 1536-well plates using a Multidrop Combi (ThermoFisher Scientific, Waltham, MA) dispenser. After the assay plates were incubated at a 37C and 5% CO2 for 4 hr, 23 nL of compounds dissolved in DMSO, positive controls or DMSO only was transferred to the assay plate by a Pintool station (Kalypsys, San Diego, CA), followed by addition of 1 uL of R5020 in assay medium using a Flying Reagent Dispenser (FRD, Aurora Discovery, San Diego, CA). The plates were incubated at 37C and 5% CO2 for 16 hr. Then 1 uL of LiveBLAzer B/G FRET substrate was added using a Flying Reagent Dispenser, the plates were incubated at room temperature for 2 hours, and fluorescence intensity was measured by an Envision plate reader (PerkinElmer, Shelton, CT). For cell viability readout that measures cytotoxicity, 4 uL/well of CellTiter-Glo reagent was added into the assay plates using a FRD. After 30 min incubation at room temperature, the luminescence intensity in the plates was measured using a ViewLux (PerkinElmer) plate reader.
Turning to `CC(C)Nc1ccccc1`, the call was inactive.

In the case of `O=C1c2ccccc2C(=O)c2cc(Cl)ccc21`, the activity change, negative = cytotoxicity is -7.61% [at 8.39 µM].

For `CCC/C=C(\C=O)CC`, the call was inactive.

As for `O=Cc1cc2ccccc2o1`, the outcome was inactive.

For the compound `C[C@H]1[C@@H](c2ccccc2)NC(=O)N1C`, the call was inactive.

Turning to `Fc1ccccc1`, the compound was classed as inactive.

As for `CCO`, the outcome was inactive.

Take `CCCC(=O)OCCC(C)CCC=C(C)C` (stereo not given): the call was inactive.

On to `CC(=O)O[C@@H]1CC2CCC1(C)C2(C)C` (stereo not given in full), for which the call was inactive.

For `CC1=C(C(=O)O)N2C(=O)[C@@H](NC(=O)[C@H](N)C3=CCC=CC3)[C@H]2SC1`, the call was inactive.

Turning to `CCCCCCCCCCCCCCCCCC#N`, the outcome was inactive.

Regarding `COc1ccc2c(c1)c1c3n2CCN(C)C3=NCC1`, the call was inactive.

As to `CCCCC1CCC(O)CC1` (stereo not given), the call was inactive.

As for `C=CCSSCCC`, the outcome was inactive.

`CCN(CC)CCN`: the outcome was inactive.

With `CC1(C)Oc2ccc(C#N)cc2[C@@H](N2CCCC2=O)[C@@H]1O`, the compound was classed as inactive.

On to `CC(C)NC(=O)c1ccc(C=O)cc1`, for which the outcome was inactive.

Turning to `O=C1CCC(=O)N1Cl`, the call was inactive.

In the case of `CO[Si](CCCn1c(=O)n(CCC[Si](OC)(OC)OC)c(=O)n(CCC[Si](OC)(OC)OC)c1=O)(OC)OC`, the call was inactive.

For `Cc1ccc(C(=O)O)cc1[N+](=O)[O-]`, the call was inactive.

For `COc1cc2c(cc1OC)CN(C(=O)[C@H](C)N[C@@H](CCc1ccccc1)C(=O)O)[C@H](C(=O)O)C2`, the call was inactive.

`CC(=O)O[Si](C)(OC(C)=O)OC(C)=O`: the compound was classed as inactive.

Regarding `O=C(Cl)c1ccccc1[N+](=O)[O-]`, the compound was called inactive.

In the case of `Cc1c(N)cccc1Cl`, the compound was called inactive.

Regarding `O=C[O][Al]([O]C=O)[O]C=O`, the call was inactive.

With `CC(O)COC(C)(C)C` (stereo not given), the compound was called inactive.

For `C/C=C(\C)C(=O)OCCc1ccccc1`, the outcome was inactive.

For `Cn1c(=O)c2[nH]c(Br)nc2n(C)c1=O`, the compound was classed as inactive.

With `Nc1nnnn1-c1ccccc1`, the compound was classed as inactive.

For `CO/N=C(/C(=O)N[C@@H]1C(=O)N2C(C(=O)[O-])=C(C[n+]3ccn4ncccc43)CS[C@H]12)c1nsc(N)n1`, the call was inactive.

With `CCOC(CN1CCN(CC(C)C(=O)c2ccccc2)CC1)c1ccccc1` (stereo not given), the activity change, negative = cytotoxicity is 27.5% [at 18.9 µM].

`CC(=O)CC(=O)Nc1ccc(C)cc1C`: the result was inactive.

With `CC(=O)c1cc(C)oc1C`, the outcome was inactive.

For `C=CC(=O)OCC1CCCO1` (stereo not given), the outcome was inactive.

For `CCC(=O)Oc1ccc2c(c1)CC[C@@H]1[C@@H]2CC[C@@]2(C)[C@H]1C[C@@H](OC(=O)CC)[C@@H]2OC(=O)CC`, the call was inactive.

`C=CC(=O)CCCCC`: the result was inactive.

As for `O=C(CCCl)NCCc1ccccc1`, the compound was called inactive.

`O=C(O)c1cc2ccccc2nc1C(=O)O`: the compound was called inactive.

Consider `Cc1c(C(=O)c2c[nH]n(C)c2=O)ccc(S(C)(=O)=O)c1C1=NOCC1`, for which the outcome was inactive.

On to `C=C(C)[C@@H]1CC=C(C)C(=O)C1`, for which the compound was called inactive.
